HTRA1 inhibitor = inhibitors of human serine peptidase HTRA1 | Q92743 | recombinant HTRA1, FP-rhodamine activity-based probe, fluorescence polarization | inhibition, % at 5.96 µM | 340,000 tested, 0.5% active | AID 504803; in the data active means inhibition above about 36%;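 further: 0% = enzyme with DMSO and 100% = wells lacking enzyme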
Target sequence (Q92743 whole entry, looked up): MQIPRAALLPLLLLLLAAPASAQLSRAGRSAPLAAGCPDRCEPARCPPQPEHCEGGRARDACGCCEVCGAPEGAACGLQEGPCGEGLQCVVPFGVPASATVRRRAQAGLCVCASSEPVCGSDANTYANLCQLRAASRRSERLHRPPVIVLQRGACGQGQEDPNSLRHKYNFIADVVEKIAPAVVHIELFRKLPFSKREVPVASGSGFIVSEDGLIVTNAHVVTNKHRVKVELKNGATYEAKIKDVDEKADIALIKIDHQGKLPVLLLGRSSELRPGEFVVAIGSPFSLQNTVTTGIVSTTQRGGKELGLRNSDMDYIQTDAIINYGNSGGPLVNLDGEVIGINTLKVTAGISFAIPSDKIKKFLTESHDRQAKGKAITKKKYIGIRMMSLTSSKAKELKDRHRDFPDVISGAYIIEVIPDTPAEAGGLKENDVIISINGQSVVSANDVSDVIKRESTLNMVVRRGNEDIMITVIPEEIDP
PAFAH1B3 FP inh = inhibitors of human PAFAH1B3 | recombinant PAFAH1B3, FP-rhodamine probe, fluorescence polarization | inhibition, % at 3.39 µM | 340,000 tested, 0.28% active;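 active means inhibition above the screen-wide average of all tested compounds plus 3 SD, cut at about 25% in these data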;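 further: 0% = enzyme with DMSO only and 100% = wells lacking PAFAH1B3 protein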
PAFAH1B2 FP inh = blocks human PAF acetylhydrolase 1b catalytic subunit 2; inhibition, % at 3.39 µM; recombinant PAFAH1B2, FP-rhodamine activity probe, fluorescence polarization; P68402; 340,000 tested, 1.2% active; AID 492953;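 active means inhibition above the mean of all tested compounds plus 3 SD, cut at about 24% in these data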;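 further: 0% = enzyme with DMSO and 100% = wells lacking PAFAH1B2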
DAGLB inh = diacylglycerol lipase beta (human) inhibition | Q8NCG7 | HEK293T DAGLB membrane lysate, EnzChek fluorogenic substrate | inhibition, % at 5.17 µM | 340,000 tested, 0.059% active; in the data active means inhibition above about 34%;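 further: 0% = enzyme with vehicle and 100% = wells lacking enzyme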
pPAFAH inh = pPAFAH (human) enzyme inhibition; 330,000 tested, 1.5% active; AID 463082; inhibition, % at 3.39 µM; recombinant pPAFAH, FP-rhodamine probe fluorescence polarization; Q13093;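 active means inhibition above the mean inhibition across the screen plus 3 SD, cut at about 25% in these data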;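 further: inhibitors block binding of the rhodamine activity-based probe so polarization drops; 0% = enzyme with DMSO and 100% = wells lacking pPAFAH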
PAFAH2 inh = PAFAH2 (human) inhibition | inhibition, % at 3.39 µM | recombinant PAFAH2, FP-rhodamine activity probe, fluorescence polarization | 340,000 tested, 0.99% active | Q99487;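 active means inhibition above the mean over all tested compounds plus 3 SD, cut at about 30% in these data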;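 further: inhibitors block probe labeling of enzyme so polarization drops; 0% = enzyme with DMSO and 100% = wells lacking PAFAH2 protein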
An asterisk follows results filed as active; . = no result shown. In the library only some 2.8% were active in any assay of this set; here they are far more common.

SMILES | HTRA1 inhibitor | PAFAH1B3 FP inh | PAFAH1B2 FP inh | DAGLB inh | pPAFAH inh | PAFAH2 inh
Cc1c(/C=N/NC(=O)c2cc(Br)ccc2O)c(=O)n(C)c(=O)n1C | 5 | 2 | 5 | -2 | 7 | -12
O=C(Oc1ccc2ccccc2c1)C1CCC1 | 16 | 14 | 17 | -2 | . | 11
Cc1ccc(N=C2C(=O)Nc3ccccc32)cc1 | 2 | 9 | 3 | 0 | 9 | 0
CSc1nc(N)c(C#N)c(-c2ccc(Cl)cc2)c1C#N | -41 | 1 | -2 | -11 | -4 | -8
COCCN(C(=S)Nc1ccc(C)c(C)c1)C(C)c1ccco1 (stereo not drawn) | 1 | -3 | -1 | -9 | 1 | 4
CCCc1nnc(NC(=O)C23CC4CC(CC(C4)C2)C3)s1 | -1 | 3 | 25* | 0 | . | 4
C[C@H]1COC(=O)[C@@H](Cc2ccc(F)cc2)C/C=C\C[C@@H](CC(=O)N[C@@H](CO)Cc2ccccc2)C(=O)N1 | 1 | 4 | 25* | 2 | 2 | 3
CCOc1ccc(NC(=O)CSc2nc(=O)n(CCN3CCOCC3)c3c2CCCC3)cc1 | -2 | 7 | 2 | 1 | 3 | -2
CC(=O)Nc1ccc(Nc2nc(-c3ccccc3)nc3ccccc23)cc1 | -41 | 22 | 6 | 2 | 28* | 0
Cc1cc(C)c(S(=O)(=O)Nc2ccc(C(=O)O)cc2)cc1S(=O)(=O)Nc1ccc(C(=O)O)cc1 | -2 | 3 | 4 | 0 | 3 | 5
O=C1C(CCCNC(=S)NCc2ccccc2)NC(=S)N1Cc1ccccc1 (stereo not drawn) | -24 | 8 | 25* | -1 | 1 | 2
NC(=O)C1CCN(C2=C(Cl)C(=O)c3ccccc3C2=O)CC1 | 10 | 43* | 35* | 2 | 0 | 47*
CCOC(=O)N1CCN(S(=O)(=O)c2ccc(C(=O)NNc3nc4c(C)cc(C)cc4s3)cc2)CC1 | . | . | . | . | 32* | .
COc1ccc(OC)c(NC(=O)COC(=O)COc2ccc(Nc3ccccc3)cc2)c1 | 32 | 4 | 7 | 4 | 16 | 8
Cc1ccc(NC(=O)COc2cccc(-n3cnnn3)c2)cc1S(=O)(=O)N1CCOCC1 | -9 | 4 | -7 | -1 | 5 | -1
COc1cccc(NC(=O)CCNC(=O)c2ccccc2Cl)c1 | 7 | 8 | 3 | -1 | 2 | 5
CCCCn1c(O)c(/C=C/C=C/C=Nc2ccccc2)sc1=S | -6 | -11 | -9 | 7 | 30* | 2
Cc1cccc(NC(=O)COc2ccc(-c3nn(C)c(=O)c4ccccc34)cc2)c1 | -46 | -1 | 1 | 1 | -4 | -2
COCc1nnc(NC(=O)C2CC(=O)N(CCc3ccc(F)cc3)C2)s1 (stereo not drawn) | 4 | 6 | 14 | -1 | -4 | -3
Cc1ccccc1-c1nn[nH]n1 | 6 | 7 | 2 | 0 | 0 | -5
Cc1ccccc1OCCn1c(S(=O)(=O)O)nc2c(N)ncnc21 | 0 | 45* | 28* | -1 | 4 | 46*
FC(F)Oc1ccc(N=C2SCC3CCCCN23)cc1 (stereo not drawn) | -8 | 13 | 1 | -6 | 33* | 7
CCN(CC)S(=O)(=O)c1cc(C(=O)OCC(=O)Nc2c(F)cccc2F)ccc1F | 0 | 7 | 0 | -3 | 32* | 29
CSCCC(NC(=O)c1ccccc1Cl)C(=O)N(C)CC(=O)Nc1ccc(N2CCOCC2)cc1 (stereo not drawn) | 7 | 2 | 5 | 2 | 29* | 4
CC(=O)OCC(=O)C1(O)CCC2C3CC(C)C4=CC(=O)C=CC4(C)C3=CCC21C (stereo not drawn) | -12 | 2 | -1 | -7 | . | -5
SMILES | HTRA1 inhibitor | PAFAH1B3 FP inh | PAFAH1B2 FP inh | DAGLB inh | pPAFAH inh | PAFAH2 inh
O=C(NCCc1ccc(Cl)cc1Cl)c1ccc2nc[nH]c2c1 | -9 | 10 | 29* | -2 | -2 | -1
CC(C)(c1ccc(O)cc1)c1ccc(O)cc1 | -3 | 9 | 48* | -2 | -9 | -4
CC(Sc1n[nH]c(N)n1)C(=O)C12CC3CC(CC(C3)C1)C2 (stereo not drawn) | 1 | 3 | 27* | -2 | -4 | 8
CCCCC(O)(c1ccc(OC)cc1)C(CN1CCOCC1)c1ccccc1 (stereo not drawn) | -6 | 9 | 24* | -5 | -3 | -4
O=C(c1ccc2ccccc2n1)N1CCN(S(=O)(=O)c2ccc(Cl)cc2)CC1 | -3 | 2 | 28* | -1 | 0 | 2
Cc1nn(-c2ncc(C(F)(F)F)cc2Cl)c(=O)n1-c1c(F)cccc1F | 3 | 8 | -2 | 1 | 30* | 7
COc1ccc(CCN(C)Cc2c(O)ccc3cc(Br)ccc23)cc1OC | -5 | 9 | 36* | 0 | 11 | -2
CCN(CC)S(=O)(=O)c1ccc(C(=O)NNC(=O)C2CCN(S(=O)(=O)c3ccc(Cl)cc3)CC2)cc1 | 2 | 6 | 36* | -3 | 1 | 8
CC(CCC(=O)NN)C1CCC2C3CCC4CC(O)CCC4(C)C3CCC12C (stereo not drawn) | -21 | -5 | -1 | 0 | . | 5
Cc1noc(C)c1C(=O)OCC(=O)Nc1c(F)cccc1F | -1 | 3 | 0 | 3 | 3 | -6
O=C(COC(=O)c1ccco1)NNC(=O)c1ccc(Cl)cc1 | 0 | 11 | 5 | -1 | 1 | 11
CCOn1c(=O)c(-c2cccs2)[n+]([O-])c2ccccc21 | 27 | 0 | 1 | 4 | -3 | 10
CN(C(=O)CSc1nc(-c2ccc(C(C)(C)C)cc2)c(C#N)c(=O)[nH]1)C1CCCCC1 | -55 | 3 | 31* | 9 | 18 | 6
Cc1c(NC(=O)CCSc2ccc(Cl)cc2)c(=O)n(-c2ccccc2)n1C | 5 | 2 | 32* | 1 | 8 | 4
CCOc1ccc([C@@H]2CC=C(C(=O)O)[C@H](c3cccc(Cl)c3)N2S(=O)(=O)c2ccc(C)cc2)cc1 | -26 | 3 | 19 | 11 | 6 | 3
Cc1oc2c(cc(NS(=O)(=O)c3ccc(C(C)C)cc3)c3ccccc32)c1C(=O)O | -22 | 8 | 15 | 11 | 32* | 2
Cc1cccc(Oc2sc(C(=O)c3ccccc3)c(N)c2C#N)c1 | -32 | 9 | 5 | -7 | 26* | 7
COCCn1c(CCC(=O)O)ccc1-c1cccs1 | -1 | -4 | -4 | -3 | 6 | -4
COc1ccccc1OCCNC(=O)Nc1cc(F)c(F)cc1Cl | -12 | 1 | 1 | -2 | 2 | 1
Cc1c(NC(=O)c2ccc(S(=O)(=O)Nc3ccccc3F)cc2)c(=O)n(-c2ccccc2)n1C | 4 | 10 | 4 | -2 | -2 | 0
Cc1c(NC(=O)C23CC4CC(CC(C)(C4)C2)C3)c(=O)n(-c2ccccc2)n1C | 8 | 4 | 35* | -1 | 3 | 50*
